Among the data in the supplement of paper PMC5641865, “A screen for kinase inhibitors identifies antimicrobial imidazopyridine aminofurazans as specific inhibitors of the Listeria monocytogenes PASTA kinase PrkA” (The Journal of Biological Chemistry, 2017) are growth inhibition values, retold here.

SMILES strings stand for the structures. ± gives the standard deviation of the averaged measurements.
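Also: End-point A600 read in BHI broth at 37 °C with 2% DMSO, inhibition computed as (1 − OD with compound plus ceftriaxone ÷ OD with ceftriaxone only) × 100.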

This test concerns Listeria monocytogenes 10403S. Put plainly: growth inhibition relative to ceftriaxone-alone control; higher = stronger potentiation of ceftriaxone growth inhibition. As to conditions: 10 µM; ceftriaxone 1 ug/ml; 12 h.
In the case of `NC(=O)c1ccc(N(C(N)=O)c2c(F)cccc2F)nc1-c1ccc(F)cc1F`, the growth inhibition turned out to be 3.69 ± 12%. In the case of `COc1cc2nccc(Oc3ccc(NC(=O)Nc4cc(C)on4)c(Cl)c3)c2cc1OC` [Tivozanib (AV-951)], the growth inhibition came to 23.7 ± 1.2%. The same measure for `NC(=O)c1sc(-n2cnc3ccc(C(F)(F)F)cc32)cc1OCc1ccccc1Br`: -2.79 ± 1.9%.

As to `COc1cc(N2CCN(C(C)C)CC2)ccc1Nc1nc(Nc2ccc(F)cc2C(N)=O)c2cc[nH]c2n1`, the growth inhibition is -11.9 ± 7%. The same measure for `CCOc1ccn(-c2ccc(F)cc2)c(=O)c1C(=O)Nc1ccc(Oc2ccnc(N)c2Cl)c(F)c1`: 23.6 ± 24%. As for `Fc1ccc(-c2cc(-c3c[nH]nc3-c3ccccn3)ccn2)cc1`, the growth inhibition was -6.8 ± 13%. With `COCC(=O)NC/C=C/c1ccc2ncnc(Nc3ccc(Oc4ccc(C)nc4)c(C)c3)c2c1`, the growth inhibition is -5.16 ± 23%. In the case of `Clc1ccc(-c2nn3ncccc3c2-c2ccnc(Nc3ccccc3)n2)cc1`, the growth inhibition was -7.12 ± 3.8%.

For `COc1cc2ncnc(Nc3ccc(F)c(Cl)c3)c2cc1OCCCN1CCOCC1` [Gefitinib (Iressa)], the growth inhibition was 31 ± 21%. The same measure for `O=C1NC(=O)C(c2cccc(Cl)c2)=C1Nc1ccc(Cl)c(C(=O)O)c1`: 9.83 ± 0.41%; for `N#CC(=C(/N)Sc1ccccc1N)/C(C#N)=C(\N)Sc1ccccc1N`: 51.1 ± 42%; for `COc1ccc2c(-c3ccnc(Nc4cccc(OC(F)(F)F)c4)n3)cnn2n1`: -7.53 ± 17%. Take `COc1ccc(COc2cc3oc(=O)c4cc(C(C)O)ccc4c3cc2OC)cc1` (stereo not drawn) [Palomid 529]: the growth inhibition came to 18 ± 10%.

For the compound `CN(C)C/C=C/C(=O)Nc1cc2c(Nc3ccc(F)c(Cl)c3)ncnc2cc1O[C@H]1CCOC1` [Afatinib (BIBW2992)], the growth inhibition turned out to be 45.41 ± 0.44%. As for `COc1cc(Nc2ncc(-c3ccccc3)o2)cc(OC)c1`, the growth inhibition came to 17 ± 3.9%. The same measure for `COc1cc2ncn(-c3cc(OCc4ccccc4C(F)(F)F)c(C(N)=O)s3)c2cc1OC`: -2.24 ± 0.56%. Take `CC(C)c1ccc(Nc2nccc(-c3cnn4ncccc34)n2)cc1`: the growth inhibition is -0.923 ± 0.22%. For `Cc1[nH]nc2ccc(-c3cncc(OC[C@@H](N)Cc4ccccc4)c3)cc12`, the growth inhibition worked out at 76.8 ± 16%. As to `COc1cc2ncnc(Nc3ccc(F)c(Cl)c3)c2cc1NC(=O)/C=C/CN1CCCCC1`, the growth inhibition was determined as 60 ± 55%. Turning to `CS(=O)(=O)CCN(CC#N)Cc1ccc(-c2ccc3ncnc(Nc4ccc(OCc5cccc(F)c5)c(Cl)c4)c3c2)o1`, the growth inhibition came to 1.01 ± 5.1%. On to `Cc1cnc(Nc2ccc(OCCN3CCCC3)cc2)nc1Nc1cccc(S(=O)(=O)NC(C)(C)C)c1`, for which the growth inhibition came out at 39 ± 15%. As for `COc1ccc(-c2cc(-c3c[nH]nc3-c3ccccn3)ccn2)cc1`, the growth inhibition amounted to 3.1 ± 4.7%.

With `COc1cc2ncnc(Nc3ccc4c(cnn4Cc4ccccc4)c3)c2cc1OC`, the growth inhibition is -12.1 ± 18%. Consider `Clc1ccc(Nc2nnc(Cc3ccncc3)c3ccccc23)cc1` [Vatalinib 2HCl (PTK787)], for which the growth inhibition worked out at 24.8 ± 20%. The same measure for `Cc1ccc(NC(=O)c2ccoc2)cc1-c1ccc(C(=O)NCC2CC2)cc1`: 16.8 ± 3.1%.

For `O=C1NC(=O)[C@@H](c2cn3c4c(cccc24)CCC3)[C@@H]1c1c[nH]c2ccccc12` [ARQ 197 (Tivantinib)], the growth inhibition turned out to be 63.3 ± 38%. In the case of `CN(C)CCOc1ccc(-c2cc(-c3ccc4c(c3)CCC4=NO)c(-c3ccncc3)o2)cc1`, the growth inhibition worked out at 36.5 ± 39%. For the compound `N#Cc1c(O)c2c(-c3ccc(-c4ccccc4O)cc3)csc2[nH]c1=O`, the growth inhibition was found to be 40.8 ± 15%. For the compound `COc1ccc2cc(-c3c(-c4ccncc4)nc(-c4ccc(S(C)(=O)=O)cc4C)n3C)ccc2c1`, the growth inhibition was -1.1 ± 3.1%. Regarding `CCS(=O)(=O)c1ccc(OC)c(Nc2ncc(-c3ccccc3Cl)o2)c1`, the growth inhibition was -2.57 ± 15%. The same measure for `COc1cc2ncn(-c3cc(OCc4ccccc4Cl)c(C(N)=O)s3)c2cc1OC`: -6.56 ± 0.46%. `CCS(=O)(=O)c1cccc(-c2cc(C(=O)NC3CCN(C)CC3)c(C)c3[nH]c4ncc(C)cc4c23)c1`: the growth inhibition stood at 31.1 ± 6.9%. Take `N#Cc1c(NC(=O)c2cccc3ccccc23)sc2c1CCCC2`: the growth inhibition is -6.35 ± 1.2%. For the compound `CCOc1cc2ncc(C#N)c(Nc3ccc(F)c(Cl)c3)c2cc1NC(=O)/C=C/CN(C)C` [Pelitinib (EKB-569)], the growth inhibition was determined as 14.9 ± 10%.

For `CCS(=O)(=O)c1ccc(OC)c(Nc2ncc(-c3cccc(-c4ccccc4F)c3)o2)c1`, the growth inhibition is 2.03 ± 2.4%. Take `CCn1c(-c2nonc2N)nc2ccccc21`: the growth inhibition is -9.18 ± 6.6%. Turning to `CCN1CCN(c2ccc(Nc3cc(N(C)C(=O)Nc4c(Cl)c(OC)cc(OC)c4Cl)ncn3)cc2)CC1`, the growth inhibition was determined as 12.2 ± 5.4%.

As for `c1ccc(COc2ccc(Nc3ncnc4ccc(-c5ccco5)cc34)cc2)cc1`, the growth inhibition is -9.94 ± 12%.
